# Unmarked numbers belong to inactive results. Active and inactive are the calls of the source.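 Rule for the calls, unless noted: active = mean inhibition above 46.68%, the untreated control wells mean plus 3 SD; inactive = the rest.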
# Legend:
# [1] = biological target: Nuclear receptor coactivator 1 (Homo sapiens) (UniProt Q15788); experiment: SRC1 coactivator transcriptional activity inhibitors, confirmation, cell-based, luminescence, quadruplicate (AID 588820); details: HEK293 GAL4-SRC1 luciferase reporter, at 3.6 µM, active compounds read high;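 note: 0% = DMSO wells and 100% = gossypol 36 µM treated wells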
# Chain of Nuclear receptor coactivator 1 (Homo sapiens) (Q15788 whole entry, looked up, the tested form may be a part): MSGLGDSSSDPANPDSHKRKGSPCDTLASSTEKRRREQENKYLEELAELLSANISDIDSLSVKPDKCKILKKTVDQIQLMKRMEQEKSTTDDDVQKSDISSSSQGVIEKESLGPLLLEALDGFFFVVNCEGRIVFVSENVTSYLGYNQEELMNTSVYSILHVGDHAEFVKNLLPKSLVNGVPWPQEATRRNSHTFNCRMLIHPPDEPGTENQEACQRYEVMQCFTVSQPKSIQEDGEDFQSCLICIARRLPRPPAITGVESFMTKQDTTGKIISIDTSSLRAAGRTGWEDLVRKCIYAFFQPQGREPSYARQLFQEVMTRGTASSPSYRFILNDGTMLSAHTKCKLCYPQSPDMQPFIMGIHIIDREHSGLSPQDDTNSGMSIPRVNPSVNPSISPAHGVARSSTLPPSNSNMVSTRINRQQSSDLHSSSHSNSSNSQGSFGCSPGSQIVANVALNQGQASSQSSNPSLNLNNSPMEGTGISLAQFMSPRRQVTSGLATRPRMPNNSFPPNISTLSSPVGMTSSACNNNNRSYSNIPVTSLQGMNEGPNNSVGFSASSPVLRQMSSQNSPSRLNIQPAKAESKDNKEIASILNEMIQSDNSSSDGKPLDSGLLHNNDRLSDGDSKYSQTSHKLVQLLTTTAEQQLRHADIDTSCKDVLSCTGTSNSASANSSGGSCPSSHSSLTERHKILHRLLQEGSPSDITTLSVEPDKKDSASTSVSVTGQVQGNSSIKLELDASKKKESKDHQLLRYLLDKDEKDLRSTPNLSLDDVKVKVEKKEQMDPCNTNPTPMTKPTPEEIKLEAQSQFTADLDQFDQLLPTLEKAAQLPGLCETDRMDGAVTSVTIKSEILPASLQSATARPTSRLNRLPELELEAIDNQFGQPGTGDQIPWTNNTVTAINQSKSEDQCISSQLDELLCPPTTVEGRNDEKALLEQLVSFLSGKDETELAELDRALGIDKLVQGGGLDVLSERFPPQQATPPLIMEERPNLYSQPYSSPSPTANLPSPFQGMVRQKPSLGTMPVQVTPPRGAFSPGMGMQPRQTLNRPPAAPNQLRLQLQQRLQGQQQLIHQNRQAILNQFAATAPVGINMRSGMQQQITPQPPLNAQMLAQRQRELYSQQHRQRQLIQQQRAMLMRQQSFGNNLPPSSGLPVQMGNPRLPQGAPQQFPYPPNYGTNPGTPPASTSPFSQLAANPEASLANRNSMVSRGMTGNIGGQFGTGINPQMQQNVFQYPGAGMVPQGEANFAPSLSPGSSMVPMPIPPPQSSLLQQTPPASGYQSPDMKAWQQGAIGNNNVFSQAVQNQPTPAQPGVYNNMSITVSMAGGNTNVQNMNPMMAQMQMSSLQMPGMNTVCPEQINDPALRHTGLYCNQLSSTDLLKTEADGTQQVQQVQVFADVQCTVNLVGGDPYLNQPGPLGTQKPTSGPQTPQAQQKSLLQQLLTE
# [2] = VP16 transactivation inhibitors, counter-screen for SRC1 inhibitor project, cell-based, luminescence, high throughput (AID 588824; in the data active = inhibition above about 25%); details: cell-based VP16 transactivation luciferase luminescence; at 3.6 µM; active compounds read high
# [3] = StAR promoter reporter inhibitors, counter-screen for LRH-1 inverse agonist project, cell-based, luminescence, high throughput (AID 651611; in the data active = inhibition above about 28%); details: StAR promoter luciferase reporter counterscreen, at 3.6 µM, active compounds read high
# [4] = biological target: Nuclear receptor subfamily 5 group A member 2 (Homo sapiens) (UniProt O00482); experiment: LRH-1 (NR5A2) inverse agonists, retest, confirmation, cell-based, luminescence (AID 651613; in the data active = inhibition above about 42%;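 note: HEK293T cells co-transfected with LRH-1 and StAR promoter luciferase reporter; 0% = vehicle wells and 100% = parental cells lacking receptor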); details: cell-based LRH-1 luciferase reporter, inverse agonism; at 3.6 µM; active compounds read high
# Chain of Nuclear receptor subfamily 5 group A member 2 (Homo sapiens) (O00482 whole entry, looked up): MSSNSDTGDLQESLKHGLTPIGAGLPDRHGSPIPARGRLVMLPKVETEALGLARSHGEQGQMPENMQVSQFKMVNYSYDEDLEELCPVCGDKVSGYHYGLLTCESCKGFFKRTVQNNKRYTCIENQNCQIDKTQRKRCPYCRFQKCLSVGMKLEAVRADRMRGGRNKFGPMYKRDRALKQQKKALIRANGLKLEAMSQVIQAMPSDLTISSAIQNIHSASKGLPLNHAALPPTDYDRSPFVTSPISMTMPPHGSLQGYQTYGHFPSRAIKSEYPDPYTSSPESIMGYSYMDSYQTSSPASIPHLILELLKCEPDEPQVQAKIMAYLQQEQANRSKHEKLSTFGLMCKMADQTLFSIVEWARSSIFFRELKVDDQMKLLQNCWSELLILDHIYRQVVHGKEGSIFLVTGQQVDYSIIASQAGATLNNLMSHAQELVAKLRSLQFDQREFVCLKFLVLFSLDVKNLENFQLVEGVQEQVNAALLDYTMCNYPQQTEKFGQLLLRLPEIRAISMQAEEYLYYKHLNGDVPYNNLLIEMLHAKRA
# [5] = biological target: Steroidogenic factor 1 (Homo sapiens) (UniProt Q13285); experiment: SF1 (NR5A1) inverse agonists, counter-screen for LRH-1 inverse agonist project, cell-based, luminescence, high throughput (AID 651614; in the data active = inhibition above about 44%;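 note: cells cotransfected with StAR promoter reporter and SF1 expression vector; 0% = vehicle on cells with receptor and 100% = vehicle on cells lacking receptor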); details: cell-based SF1 luciferase reporter, at 3.6 µM, active compounds read high
# Chain of Steroidogenic factor 1 (Homo sapiens) (Q13285 whole entry, looked up, the tested form may be a part): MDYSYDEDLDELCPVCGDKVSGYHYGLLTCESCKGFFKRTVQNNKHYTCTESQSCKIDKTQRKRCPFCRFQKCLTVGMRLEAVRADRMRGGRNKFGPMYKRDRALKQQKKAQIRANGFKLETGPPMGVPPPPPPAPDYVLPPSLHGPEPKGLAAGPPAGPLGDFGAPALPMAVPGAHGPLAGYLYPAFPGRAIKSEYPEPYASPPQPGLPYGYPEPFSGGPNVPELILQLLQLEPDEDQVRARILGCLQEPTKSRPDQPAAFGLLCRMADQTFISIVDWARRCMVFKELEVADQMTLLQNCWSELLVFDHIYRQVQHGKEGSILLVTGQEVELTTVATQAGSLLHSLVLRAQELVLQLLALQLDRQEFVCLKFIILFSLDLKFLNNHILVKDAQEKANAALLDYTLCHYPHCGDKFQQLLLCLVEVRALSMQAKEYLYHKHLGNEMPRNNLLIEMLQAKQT
# [6] = VP16 transactivation reporter inhibitors, counter-screen for LRH-1 inverse agonist project, cell-based, luminescence, high throughput (AID 651615; in the data active = inhibition above about 33%); details: Gal4-VP16 luciferase reporter cells, at 3.6 µM, active compounds read high
Compound,inhibition [1] [%],inhibition [2],inhibition [3],inhibition [4],inhibition [5],inhibition [6]
CN(C)c1ccc(Sc2ccc3nc(N)nc(N)c3c2)cc1,14.5,27.5% (active),60.9% (active),107% (active),61.6% (active),80.2% (active)
CCN(CC)C1=CC(=[N+]2CCCC2)CC(C)(C)C1,-5.15,22.7%,17.4%,61.9% (active),57.5% (active),45.8% (active)
CN(C)CCN1C(=O)c2cccc3cc([N+](=O)[O-])cc(c23)C1=O,-146,47.5% (active),67% (active),96.7% (active),84.4% (active),68.2% (active)
CCN(CC(=O)Nc1ccc(NC(C)=O)cc1)C(=O)C1(c2ccc(Cl)cc2)CCC1,16.1,9.61%,-2.92%,40.1%,27.4%,11.8%
Cc1sc2ncnc(NCC3COc4ccccc4O3)c2c1C (stereo not drawn),-48.1,26.2% (active),18%,62% (active),46.1% (active),57.4% (active)
O=C(CSc1nnnn1C1CC2CCC1C2)Nc1ccnc2ccccc12 (stereo not drawn),-14.4,44.7% (active),30% (active),61% (active),56.1% (active),59.1% (active)
Cc1cccc(-n2ncc3c2CCCC3NC(=O)c2ccncc2)c1C (stereo not drawn),-10.4,26.6% (active),14.7%,54.5% (active),52.1% (active),44% (active)
O=C1c2cccc3cc([N+](=O)[O-])cc(c23)C(=O)N1CCN1CCCC1,-86.9,42.6% (active),13.3%,91.6% (active),68.6% (active),64.2% (active)

# Source: PubChem BioAssay
